Inconclusive results are not listed. Entries that show only a call come without a potency. Active and inactive are the calls of the source. Calls come from the whole dose curve; as a rule, active = well fitted curve in the direction sought with a large enough effect in the repeat runs; inconclusive = weak or mixed curves; inactive = no such curve, though single readings can be large; an effect the other way counts as inactive or inconclusive.
Tested on: not listed separately
Test: qHTS assay to identify small molecule antagonists of the estrogen receptor alpha (ER-alpha) signaling pathway using the BG1 cell line - cell viability counter screen (AID 743081);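 note: compound given together with 17beta-estradiol as the ER stimulus; nearly all actives have a fitted effect of over 45% in size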
Details: BG1Luc4E2 viability, CellTiter-Fluor, 22 h; series mostly up to 70.3 µM
For NCC1CCCC(CN)C1 (configuration not stated), the Potency was “inactive”.
With O=C(C(=O)c1ccccc1)c1ccccc1 the Potency was “inactive”.
In the case of C[N+](C)(C)CCOC(N)=O, the Potency is reported as “inactive”.
In the case of c1cnc2c(n1)CCCC2, the Potency is reported as “inactive”.
For Nc1nccs1, the Potency was “inactive”.
For CCCCCCOC(=O)CCCCCCCC(=O)OCCCCCC, the Potency was “inactive”.
In the case of COCCOC, the Potency is reported as “inactive”.
With C/C=C(\C)C(=O)OCCC(C)CCC=C(C)C (configuration not stated) the Potency was “inactive”.
For CC(=N\O)/C(C)=N/O, the Potency was “inactive”.
In the case of CC(C)CCCCCOC(=O)CCCCC(=O)OCCCCCC(C)C, the Potency is reported as “inactive”.
In the case of CO[C@H]1O[C@H](CO)[C@@H](O)[C@H](O)[C@H]1O, the Potency is reported as “inactive”.
In the case of CN1CCN(CCCN2c3ccccc3Sc3ccc(S(=O)(=O)N(C)C)cc32)CC1, the Potency is reported as “inactive”.
In the case of O=C(CCCCCCCCC#CI)Oc1ccccc1, the Potency is reported as “inactive”.
In the case of CC1=CC(=O)CC(C)(C)C1(O)/C=C/C(C)=C\C(=O)O (configuration not stated), the Potency is reported as “inactive”.
For CCCC(=O)O[C@]1(C(=O)COC(=O)CC)CC[C@H]2[C@@H]3CCC4=CC(=O)CC[C@]4(C)[C@H]3[C@@H](O)C[C@@]21C, the Potency was “inactive”.
With Cc1ccccc1N1C(=O)c2cc(S(N)(=O)=O)c(Cl)cc2NC1C (configuration not stated) the Potency was “inactive”.
With Cc1ccc(/C=N/n2c(-c3ccccc3)csc2=S)cc1 the Potency was “inactive”.
For Cc1cnc(C)c(C)n1, the Potency was “inactive”.
With CC(C)(C)C(=O)O the Potency was “inactive”.
In the case of CCCCC(=O)O[C@]1(C(=O)CO)CC[C@H]2[C@@H]3CCC4=CC(=O)CC[C@]4(C)[C@H]3[C@@H](O)C[C@@]21C, the Potency is reported as “inactive”.
In the case of COC(=O)Nc1nc2ccc(C(=O)c3cccs3)cc2[nH]1, the Potency is reported as “inactive”.
In the case of CC(C)c1nnc2ccc(-c3ocnc3-c3cc(F)ccc3F)cn12, the Potency is reported as “inactive”.
With C[N+]1(C)CCC(=C(c2ccccc2)c2ccccc2)CC1 the Potency was “inactive”.
With CC(=O)[C@H]1CC[C@H]2[C@@H]3C[C@H](C)C4=CC(=O)CC[C@]4(C)[C@H]3[C@@H](O)C[C@]12C the Potency was “inactive”.
With C=CC(=C)CCCC(C)(C)OC(C)=O the Potency was “inactive”.
For Fc1c(F)c(F)c(Br)c(F)c1F, the Potency was “inactive”.
In the case of Nc1nc(Cl)nc2c1ncn2[C@@H]1O[C@H](CO)[C@@H](O)[C@@H]1F, the Potency is reported as “inactive”.
In the case of CCOC(=O)[C@@H](C)Oc1ccc(Oc2nc3ccc(Cl)cc3o2)cc1, the Potency is reported as “inactive”.
With CCCCC(CC)CNCC(CC)CCCC (configuration not stated) the Potency was “inactive”.
For C[Si]1(C)O[Si](C)(C)O[Si](C)(C)O1, the Potency was “inactive”.
In the case of COCc1c(C(C)C)nc(C(C)C)c(/C=C/[C@@H](O)C[C@@H](O)CC(=O)O)c1-c1ccc(F)cc1, the Potency is reported as “inactive”.
With CCC(C)=O the Potency was “inactive”.
With CC1(C)C(=O)N(Br)C(=O)N1Cl the Potency was “inactive”.
For CC1CC(O)CC(C)(C)C1 (configuration not stated), the Potency was “inactive”.
In the case of CC1C2CC(CC2C2CCCC(O)C2)C1(C)C (configuration not stated), the Potency is reported as “inactive”.
In the case of CCCCCCCCSCCO, the Potency is reported as “inactive”.

Biological target: Aromatase (Homo sapiens) (UniProt P11511)
Sequence (P11511 whole entry, looked up): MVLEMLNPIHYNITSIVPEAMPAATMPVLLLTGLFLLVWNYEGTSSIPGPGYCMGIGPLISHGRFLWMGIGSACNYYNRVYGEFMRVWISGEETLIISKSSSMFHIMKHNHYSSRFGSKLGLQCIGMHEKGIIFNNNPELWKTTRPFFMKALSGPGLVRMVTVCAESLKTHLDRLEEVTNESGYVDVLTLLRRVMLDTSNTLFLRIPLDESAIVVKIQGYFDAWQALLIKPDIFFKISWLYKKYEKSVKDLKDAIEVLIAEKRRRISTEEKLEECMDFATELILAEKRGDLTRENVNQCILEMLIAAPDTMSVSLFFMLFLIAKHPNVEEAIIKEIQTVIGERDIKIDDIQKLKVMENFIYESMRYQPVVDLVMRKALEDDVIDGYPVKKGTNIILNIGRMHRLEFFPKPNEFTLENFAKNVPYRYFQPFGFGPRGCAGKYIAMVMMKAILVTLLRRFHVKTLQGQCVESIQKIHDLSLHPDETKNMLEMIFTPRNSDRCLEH
Test: qHTS assay to identify aromatase inhibitors (AID 743083); note: nearly all actives have a fitted effect of over 55% in size; note: potency is the fitted concentration of half-maximal effect
Details: MCF-7 aro ERE, testosterone-driven ERE luciferase, 24 h; series mostly up to 70.3 µM
For NCC1CCCC(CN)C1 (configuration not stated), the Potency was “inactive”.
For C[N+](C)(C)CCOC(N)=O, the Potency was “inactive”.
With c1cnc2c(n1)CCCC2 the Potency was “inactive”.
With Nc1nccs1 the Potency was “inactive”.
For CC(=N\O)/C(C)=N/O, the Potency was “inactive”.
In the case of CC(C)CCCCCOC(=O)CCCCC(=O)OCCCCCC(C)C, the Potency is reported as “inactive”.
For CO[C@H]1O[C@H](CO)[C@@H](O)[C@H](O)[C@H]1O, the Potency was “inactive”.
With CN1CCN(CCCN2c3ccccc3Sc3ccc(S(=O)(=O)N(C)C)cc32)CC1 the Potency was “inactive”.
With O=C(CCCCCCCCC#CI)Oc1ccccc1 the Potency was “inactive”.
In the case of CCCCN(CCCC)CCCOC(=O)c1ccc(N)cc1, the Potency is reported as “inactive”.
With CC1=CC(=O)CC(C)(C)C1(O)/C=C/C(C)=C\C(=O)O (configuration not stated) the Potency was “inactive”.
With CCCC(=O)O[C@]1(C(=O)COC(=O)CC)CC[C@H]2[C@@H]3CCC4=CC(=O)CC[C@]4(C)[C@H]3[C@@H](O)C[C@@]21C the Potency was “inactive”.
For Cc1ccccc1N1C(=O)c2cc(S(N)(=O)=O)c(Cl)cc2NC1C (configuration not stated), the Potency was “inactive”.
For Cc1cnc(C)c(C)n1, the Potency was “inactive”.
For CC(C)(C)C(=O)O, the Potency was “inactive”.
In the case of CCCCC(=O)O[C@]1(C(=O)CO)CC[C@H]2[C@@H]3CCC4=CC(=O)CC[C@]4(C)[C@H]3[C@@H](O)C[C@@]21C, the Potency is reported as “inactive”.
In the case of COC(=O)Nc1nc2ccc(C(=O)c3cccs3)cc2[nH]1, the Potency is reported as “inactive”.
In the case of CC(C)c1nnc2ccc(-c3ocnc3-c3cc(F)ccc3F)cn12, the Potency is reported as “inactive”.
For C[N+]1(C)CCC(=C(c2ccccc2)c2ccccc2)CC1, the Potency was “inactive”.
In the case of CC(=O)[C@H]1CC[C@H]2[C@@H]3C[C@H](C)C4=CC(=O)CC[C@]4(C)[C@H]3[C@@H](O)C[C@]12C, the Potency is reported as “inactive”.
For C=CC(=C)CCCC(C)(C)OC(C)=O, the Potency was “inactive”.
In the case of CCOC(=O)[C@@H](C)Oc1ccc(Oc2nc3ccc(Cl)cc3o2)cc1, the Potency is reported as “inactive”.
In the case of C[Si]1(C)O[Si](C)(C)O[Si](C)(C)O1, the Potency is reported as “inactive”.
With Cc1oc(C)c(C(=O)Nc2ccccc2)c1C the Potency was 13.7 µM (active).
With CC1(C)C(=O)N(Br)C(=O)N1Cl the Potency was “inactive”.
With CC1CC(O)CC(C)(C)C1 (configuration not stated) the Potency was “inactive”.
In the case of CCCCCCCCSCCO, the Potency is reported as “inactive”.

Tested on: not listed separately
Test: qHTS assay to identify aromatase inhibitors - cell viability counter screen (AID 743084);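 note: cells stimulated with testosterone during compound exposure; nearly all actives have a fitted effect of over 55% in size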
Details: MCF-7 aro ERE viability, CellTiter-Fluor, 24 h; series mostly up to 70.3 µM
For NCC1CCCC(CN)C1 (configuration not stated), the Potency was “inactive”.
With C[N+](C)(C)CCOC(N)=O the Potency was “inactive”.
In the case of c1cnc2c(n1)CCCC2, the Potency is reported as “inactive”.
For Nc1nccs1, the Potency was “inactive”.
In the case of C/C=C(\C)C(=O)OCCC(C)CCC=C(C)C (configuration not stated), the Potency is reported as “inactive”.
For CC(=N\O)/C(C)=N/O, the Potency was “inactive”.
In the case of CC(C)CCCCCOC(=O)CCCCC(=O)OCCCCCC(C)C, the Potency is reported as “inactive”.
For CO[C@H]1O[C@H](CO)[C@@H](O)[C@H](O)[C@H]1O, the Potency was “inactive”.
With CN1CCN(CCCN2c3ccccc3Sc3ccc(S(=O)(=O)N(C)C)cc32)CC1 the Potency was “inactive”.
For O=C(CCCCCCCCC#CI)Oc1ccccc1, the Potency was “inactive”.
With CCCCN(CCCC)CCCOC(=O)c1ccc(N)cc1 the Potency was “inactive”.
In the case of CC1=CC(=O)CC(C)(C)C1(O)/C=C/C(C)=C\C(=O)O (configuration not stated), the Potency is reported as “inactive”.
With CCCC(=O)O[C@]1(C(=O)COC(=O)CC)CC[C@H]2[C@@H]3CCC4=CC(=O)CC[C@]4(C)[C@H]3[C@@H](O)C[C@@]21C the Potency was “inactive”.
For Cc1ccccc1N1C(=O)c2cc(S(N)(=O)=O)c(Cl)cc2NC1C (configuration not stated), the Potency was “inactive”.
With Cc1ccc(/C=N/n2c(-c3ccccc3)csc2=S)cc1 the Potency was “inactive”.
In the case of Cc1cnc(C)c(C)n1, the Potency is reported as “inactive”.
With CC(C)(C)C(=O)O the Potency was “inactive”.
In the case of CCCCC(=O)O[C@]1(C(=O)CO)CC[C@H]2[C@@H]3CCC4=CC(=O)CC[C@]4(C)[C@H]3[C@@H](O)C[C@@]21C, the Potency is reported as “inactive”.
For COC(=O)Nc1nc2ccc(C(=O)c3cccs3)cc2[nH]1, the Potency was “inactive”.
With CC(C)c1nnc2ccc(-c3ocnc3-c3cc(F)ccc3F)cn12 the Potency was “inactive”.
In the case of C[N+]1(C)CCC(=C(c2ccccc2)c2ccccc2)CC1, the Potency is reported as “inactive”.
In the case of CC(=O)[C@H]1CC[C@H]2[C@@H]3C[C@H](C)C4=CC(=O)CC[C@]4(C)[C@H]3[C@@H](O)C[C@]12C, the Potency is reported as “inactive”.
In the case of C=CC(=C)CCCC(C)(C)OC(C)=O, the Potency is reported as “inactive”.
For Fc1c(F)c(F)c(Br)c(F)c1F, the Potency was “inactive”.
In the case of Nc1nc(Cl)nc2c1ncn2[C@@H]1O[C@H](CO)[C@@H](O)[C@@H]1F, the Potency is reported as “inactive”.
With CCOC(=O)[C@@H](C)Oc1ccc(Oc2nc3ccc(Cl)cc3o2)cc1 the Potency was “inactive”.
For CN(C)C(=O)Nc1ccc(Oc2ccc(Cl)cc2)cc1, the Potency was “inactive”.
For C[Si]1(C)O[Si](C)(C)O[Si](C)(C)O1, the Potency was “inactive”.
In the case of Cc1oc(C)c(C(=O)Nc2ccccc2)c1C, the Potency is reported as “inactive”.
In the case of COCc1c(C(C)C)nc(C(C)C)c(/C=C/[C@@H](O)C[C@@H](O)CC(=O)O)c1-c1ccc(F)cc1, the Potency is reported as “inactive”.
In the case of CCC(C)=O, the Potency is reported as “inactive”.
For CC1(C)C(=O)N(Br)C(=O)N1Cl, the Potency was “inactive”.
For CC1CC(O)CC(C)(C)C1 (configuration not stated), the Potency was “inactive”.
For CCCCCCCCSCCO, the Potency was “inactive”.

From PubChem BioAssay (Tox21)
